Assay results: PubChem BioAssay (Tox21)
Several values for one entry are separate records, joined by “and”; a condition that tells them apart may be missing. Identical values can stand only once. Records with an inconclusive call do not appear. A call without a number means that no potency is given here. Some structures have more than one record in an assay (separate samples or runs), and their calls can disagree. Activity calls are given as the source filed them. Unless noted, calls come from the whole dose curve; as a rule, active = well fitted curve in the direction sought with a large enough effect in the repeat runs; inconclusive = weak or mixed curves; inactive = no such curve, though single readings can be large; an effect the other way counts as inactive or inconclusive.

Tests used:
[1] = molecular target: Retinoic acid receptor RXR-alpha (Homo sapiens) (UniProt P19793); assay: qHTS assay to identify small molecule agonists of the RXR signaling pathway (AID 1159527; calls by dose curve; note: nearly all actives have a fitted effect of over 35% in size; note: potency is the fitted concentration of half-maximal effect)
Retinoic acid receptor RXR-alpha (Homo sapiens), sequence (P19793 whole entry, looked up): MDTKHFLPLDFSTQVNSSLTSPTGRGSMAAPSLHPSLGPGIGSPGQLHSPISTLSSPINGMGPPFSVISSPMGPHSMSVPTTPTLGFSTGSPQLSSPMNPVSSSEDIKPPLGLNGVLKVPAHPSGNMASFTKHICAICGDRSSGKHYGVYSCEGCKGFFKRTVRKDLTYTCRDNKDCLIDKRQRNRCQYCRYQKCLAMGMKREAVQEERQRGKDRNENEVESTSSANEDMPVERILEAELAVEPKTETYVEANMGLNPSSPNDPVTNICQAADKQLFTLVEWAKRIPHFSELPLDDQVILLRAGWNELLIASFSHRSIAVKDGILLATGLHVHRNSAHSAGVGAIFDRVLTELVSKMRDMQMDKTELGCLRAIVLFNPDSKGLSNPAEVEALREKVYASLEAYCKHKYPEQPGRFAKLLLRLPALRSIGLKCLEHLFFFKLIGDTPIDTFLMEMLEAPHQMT
Outline: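 Reporter activation is measured as beta-lactamase activity via FRET substrate cleavage (emission 460/530 nm) in HEK 293T cells expressing an RXR-alpha-driven bla construct, following 16 hr compound exposure at 37 C.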

[2] = qHTS assay to identify small molecule agonists of the RXR signaling pathway - cell viability counter screen (AID 1159529); note: series mostly up to about 77 µM; nearly all actives have a fitted effect of over 50% in size
Outline: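 Tox21 10K compounds were tested for cytotoxicity against GeneBLAzer RXR-alpha HEK 293T cells grown in 2% charcoal-stripped FBS. Exposure lasted 16 hr at 37 C, 5% CO2; viability read by CellTiter-Glo luminescence.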

[3] = qHTS assay to identify small molecule antagonists of the retinoid acid receptor (RAR) signaling pathway - cell viability counter screen (AID 1159551); note: nearly all actives have a fitted effect of over 35% in size
Outline: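 C3RL4 RARE-luciferase line; cpds + retinol 1 uM final, 6 h, 37 C/5% CO2; CellTiter-Glo ATP luminescence, 30 min RT.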

[4] = qHTS assay to identify small molecule agonists of the retinoic acid receptor (RAR) signaling pathway (AID 1159553); note: potency is the fitted concentration of half-maximal effect
Outline: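 RARE-luc C3RL4 cells; overnight attachment 37 C/5% CO2; compound (DMSO) 6 hr; luciferase reagent, 30 min RT; luminescence read-out.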

[5] = qHTS assay to identify small molecule antagonists of the estrogen related receptor (ERR) signaling pathway - cell viability counter screen (AID 1224818); note: series mostly up to about 46 µM
Outline: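 Fluorescence from CellTiter-Fluor, read 30 min after reagent addition at 37 C, measured viability of ERR cells exposed to compounds for 17.5 h. Cells had settled 6 h before dosing.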

[6] = qHTS assay to identify small molecule antagonists of the estrogen related receptor signaling pathway with the pleiotropic PPARgamma coactivator (PGC) cell viability counter screen (AID 1224822; note: series mostly up to about 46 µM)
Outline: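 Fluorescence read-out of CellTiter-Fluor after 30 min at 37 C; PGC/ERR cells, 2,000 per well, had been exposed to DMSO-dissolved compounds for 17.5 h following a 6 h pre-incubation.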

[7] = qHTS assay to identify small molecule antagonists of the estrogen related receptor (ERR) signaling pathway from Tox21 library - cell viability counter screen (AID 1224834); note: nearly all actives have a fitted effect of over 30% in size
Outline: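 Multiplexed viability counter screen in ERR cells: 17.5 h compound exposure at 37 C, CellTiter-Fluor added, 30 min at 37 C/5% CO2, fluorescence read.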

[8] = molecular target: Luciferin 4-monooxygenase (Photinus pyralis) (UniProt P08659); assay: qHTS assay to identify small molecule inhibitors of firefly luciferase (AID 1224835); note: nearly all actives have a fitted effect of over 25% in size; note: potency is the fitted concentration of half-maximal effect
Luciferin 4-monooxygenase (Photinus pyralis), sequence (P08659 whole entry, looked up): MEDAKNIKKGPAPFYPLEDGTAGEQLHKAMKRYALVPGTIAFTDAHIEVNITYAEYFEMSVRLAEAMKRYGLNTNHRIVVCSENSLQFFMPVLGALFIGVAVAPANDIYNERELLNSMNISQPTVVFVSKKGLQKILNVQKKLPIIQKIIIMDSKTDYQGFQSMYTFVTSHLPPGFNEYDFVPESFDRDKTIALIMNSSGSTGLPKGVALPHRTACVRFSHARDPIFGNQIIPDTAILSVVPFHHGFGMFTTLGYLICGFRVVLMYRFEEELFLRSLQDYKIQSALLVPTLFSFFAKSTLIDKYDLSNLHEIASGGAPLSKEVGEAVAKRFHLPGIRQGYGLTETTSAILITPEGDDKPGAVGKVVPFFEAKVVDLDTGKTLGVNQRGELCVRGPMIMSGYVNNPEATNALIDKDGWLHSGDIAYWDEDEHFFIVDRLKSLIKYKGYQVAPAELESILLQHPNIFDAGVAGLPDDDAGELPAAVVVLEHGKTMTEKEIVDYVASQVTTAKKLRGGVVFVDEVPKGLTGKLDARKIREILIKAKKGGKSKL
Outline: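 Biochemical qHTS: compounds run as interplate titrations against purified firefly enzyme, with D-luciferin and ATP each at its KM concentration. Light output recorded by CCD imaging.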

[9] = qHTS assay to identify small molecule agonists of the constitutive androstane receptor (CAR) signaling pathway - cell viability counter screen (AID 1224836); note: series mostly up to about 92 µM; nearly all actives have a fitted effect of over 45% in size
Outline: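 Fluorescence from CellTiter-Fluor indicates live cells after 23 h exposure. The human hepatoma line expresses hCAR and a CYP2B6-2.2kb reporter. Incubation medium contains 0.75 uM PK11195 (final).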

[10] = qHTS assay to identify small molecule antagonists of the constitutive androstane receptor (CAR) signaling pathway - cell viability counter screen (AID 1224837); note: series mostly up to about 92 µM; nearly all actives have a fitted effect of over 45% in size
Outline: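 Read-out: CellTiter-Fluor fluorescence after 23 hr at 37 C/5% CO2. Cells: HepG2 double-stable for hCAR and CYP2B6-2.2kb. Compounds tested at 15 concentrations in the presence of CITCO, final concentration 50 nM.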

[11] = qHTS assay to identify small molecule antagonists of the estrogen related receptor signaling pathway with the pleiotropic PPARgamma coactivator (PGC) from Tox21 10K library - cell viability counter screen (AID 1224840; active = well fitted cell-killing curve with a large enough effect in the repeat runs, not every such curve was filed as active; note: nearly all actives have a fitted effect of over 40% in size)
Outline: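 Fluorescence read-out of CellTiter-Fluor viability reagent, added after cells had been exposed to compound in DMSO for 17.5 h at 37 C; 30 min development at 37 C/5% CO2. Cells: PGC/ERR line, 2,000/well.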

[12] = molecular target: Nuclear receptor subfamily 1 group I member 3 (Homo sapiens) (UniProt Q14994); assay: qHTS assay to identify small molecule antagonists of the constitutive androstane receptor (CAR) signaling pathway (AID 1224838);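 note: HepG2 cells stably expressing hCAR with CYP2B6 luciferase reporter stimulated by CITCO; nearly all actives have a fitted effect of over 40% in size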
Nuclear receptor subfamily 1 group I member 3 (Homo sapiens), sequence (Q14994 whole entry, looked up): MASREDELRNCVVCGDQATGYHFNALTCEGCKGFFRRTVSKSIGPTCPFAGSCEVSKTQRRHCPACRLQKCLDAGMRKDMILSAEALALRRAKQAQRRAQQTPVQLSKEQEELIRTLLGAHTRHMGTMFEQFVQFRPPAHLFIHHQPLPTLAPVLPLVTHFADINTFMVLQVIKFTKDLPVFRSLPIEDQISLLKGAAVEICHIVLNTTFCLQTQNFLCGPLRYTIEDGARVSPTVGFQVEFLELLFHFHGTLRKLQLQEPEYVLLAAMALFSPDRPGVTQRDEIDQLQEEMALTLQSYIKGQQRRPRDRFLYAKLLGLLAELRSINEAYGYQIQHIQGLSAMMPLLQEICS
Outline: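 Read-out: ONE-Glo luciferase luminescence after 30 min at room temperature. HepG2-CYP2B6-hCAR double-stable cells, compounds in 15-point titration plus 50 nM CITCO final, 24 h at 37 C/5% CO2.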

[13] = molecular target: Nuclear receptor subfamily 1 group I member 3 (Homo sapiens) (UniProt Q14994); assay: qHTS assay to identify small molecule agonists of the constitutive androstane receptor (CAR) signaling pathway (AID 1224839); note: nearly all actives have a fitted effect of over 15% in size; note: potency is the fitted concentration of half-maximal effect
Outline: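 Stable hCAR/CYP2B6-2.2kb HepG2 line in DMEM with 10% FBS; compounds (15 concentrations) and 0.75 uM PK11195 final, 24 h at 37 C/5% CO2, then ONE-Glo luminescence after 30 min.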

[14] = qHTS assay to identify small molecule antagonists of the estrogen related receptor signaling pathway with the pleiotropic PPARgamma coactivator (PGC) from Tox21 10K library (AID 1224841; call rule not given here; note: series mostly up to about 92 µM; actives are mostly falling curves and most rising ones were filed inactive; nearly all actives have a fitted effect of over 50% in size)
Outline: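 Luminescence read-out (One-Glo luciferase reagent, 30 min at room temperature) from PGC/ERR cells exposed to DMSO-dissolved test compounds for 18 h at 37 C; cells, 2,000 per well, had been preincubated 6 h before compound transfer.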

[15] = qHTS assay to identify small molecule agonists of the estrogen related receptor signaling pathway with the pleiotropic PPARgamma coactivator (PGC) from Tox21 10K library (AID 1224842); note: nearly all actives have a fitted effect of over 15% in size
Outline: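 PGC/ERR reporter cell line, 2,000 cells per well, incubated 6 h at 37 C before 23 nL compound in DMSO was added. After 18 h at 37 C, One-Glo luminescence read following 30 min at room temperature.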

SMILES | Potency [1] | outcome [2] | outcome [3] | Potency [4] | outcome [5] | outcome [6] | Potency [7] | Potency [8] | Potency [9] | Potency [10] | Potency [11] | Potency [12] | Potency [13] | Potency [14] | Potency [15]
Cc1cccc(C)c1NC(=O)CN1CCCC1=O | inactive | inactive | inactive | inactive | inactive | inactive | inactive | inactive | inactive | inactive | inactive | – | – | – | –
COc1nc(NC(C)C)nc(NC(C)C)n1 | inactive | inactive | inactive | inactive | – | – | inactive | inactive | inactive | inactive | inactive | inactive | inactive | inactive | inactive
CN1C(=O)CCS(=O)(=O)C1c1ccc(Cl)cc1 (configuration not stated) | inactive | inactive | inactive | inactive | inactive | inactive | inactive | inactive | inactive | inactive | inactive | – | – | – | –
Cc1cc(Cl)ccc1OC(C)C(=O)O (configuration not stated) | inactive | inactive | inactive | inactive | – | – | inactive | inactive | inactive | inactive | inactive | – | inactive | – | –
N#Cc1cccc(C#N)c1 | inactive | inactive | inactive | inactive | – | – | inactive | inactive | inactive | inactive | inactive | inactive | inactive | – | –
CC[N+](=O)[O-] | inactive | inactive | inactive | inactive | – | – | inactive | inactive | inactive | inactive | inactive | inactive | inactive | – | –
CN(C)C(=O)Nc1cccc(C(F)(F)F)c1 | inactive | inactive | inactive | inactive | – | – | inactive | inactive | inactive | inactive | inactive | inactive | inactive | – | –
CNC(=O)O/N=C/C(C)(C)SC | inactive | inactive | inactive | inactive | – | – | inactive | inactive | inactive | inactive | inactive | inactive | inactive | inactive | inactive
N#Cc1ccccn1 | inactive | inactive | inactive | inactive | – | – | inactive | inactive | inactive | inactive | inactive | inactive | inactive | – | –
Cl[C@H]1OCCO[C@@H]1Cl | inactive | inactive | inactive | inactive | – | – | inactive | inactive | inactive | inactive | inactive | inactive | inactive | inactive | inactive
O=[N+]([O-])c1ccc(Cl)c(Cl)c1 | inactive | inactive | inactive | inactive | – | – | inactive | inactive | inactive | inactive | inactive | inactive | inactive | inactive | inactive
CCOC(=O)CC(SP(=O)(OC)OC)C(=O)OCC (configuration not stated) | inactive | inactive | inactive | inactive | – | – | inactive | inactive | inactive | inactive | inactive | inactive | inactive | – | –
Nc1cc(Cl)cc(Cl)c1 | inactive | inactive | inactive | inactive | – | – | inactive | inactive | inactive | inactive | inactive | inactive | inactive | – | –
Cc1cccc(N)c1 | inactive | inactive | inactive | inactive | – | – | inactive | inactive | inactive | inactive | inactive | inactive | inactive | inactive | inactive
O=C/C=C/c1ccccc1 | inactive | inactive | inactive | inactive and 34.4 µM (active) | – | – | inactive | inactive and 44.8 µM (active) | inactive | inactive | inactive | inactive | inactive | – | –
Cc1ccc(N=C=O)cc1N=C=O | inactive | inactive | inactive | inactive | – | – | inactive | 40.9 µM (active) and 63.1 µM (active) and inactive | inactive | inactive | inactive | inactive | inactive | inactive | inactive
CNc1cnn(-c2cccc(C(F)(F)F)c2)c(=O)c1Cl | inactive | inactive | inactive | 4.17 µM (active) and 5.45 µM (active) | – | – | inactive | 34.3 µM (active) and 39.9 µM (active) | inactive | inactive | inactive | inactive | 16.6 µM (active) and 24.3 µM (active) | – | –
CNC(=O)O/N=C/C(C)(C)S(C)(=O)=O | inactive | inactive | inactive | inactive | – | – | inactive | inactive | inactive | inactive | inactive | inactive | inactive | – | –
Cc1ccc(N)cc1 | inactive and 19.5 µM (active) | inactive | inactive | 61.5 µM (active) and inactive | – | – | inactive | inactive | inactive | inactive | inactive | inactive | 2.45 µM (active) | inactive | inactive
ClC(Cl)c1ccccc1 | inactive | inactive | inactive | inactive | – | – | inactive | inactive | inactive | inactive | inactive | inactive | inactive | inactive | inactive
CN(C)C(=O)C(c1ccccc1)c1ccccc1 | inactive | inactive | inactive | inactive | – | – | inactive | inactive | inactive | inactive | inactive | inactive | 26.9 µM (active) and 12.2 µM (active) | – | –
Cc1cc(O)ccc1Cl | inactive and 12.3 µM (active) | inactive | inactive | inactive | – | – | inactive | inactive | inactive | inactive | inactive | – | – | inactive | inactive
